Test results as given in publication PMC7862700, “An all-to-all approach to the identification of sequence-specific readers for epigenetic DNA modifications on cytosine”.

Assays:
Assay in all cases: DAPPL (digital affinity profiling via proximity ligation, sequencing); 10 mM Tris-HCl pH 7.5, 50 mM NaCl, 1 mM DTT, 4% glycerol, room temperature, 30 min; GST-TFs on glutathione beads, 16-mer random dsDNA library, 0.1% formaldehyde crosslink after washing; high values mean tight binding
Conditions in all cases: protein: recombinant; tags: N-terminal GST; dsDNA, one strand shown
FLI1 = biological target: T1, FLI1 (Homo sapiens, UniProt Q01543 1-452)
T1 sequence: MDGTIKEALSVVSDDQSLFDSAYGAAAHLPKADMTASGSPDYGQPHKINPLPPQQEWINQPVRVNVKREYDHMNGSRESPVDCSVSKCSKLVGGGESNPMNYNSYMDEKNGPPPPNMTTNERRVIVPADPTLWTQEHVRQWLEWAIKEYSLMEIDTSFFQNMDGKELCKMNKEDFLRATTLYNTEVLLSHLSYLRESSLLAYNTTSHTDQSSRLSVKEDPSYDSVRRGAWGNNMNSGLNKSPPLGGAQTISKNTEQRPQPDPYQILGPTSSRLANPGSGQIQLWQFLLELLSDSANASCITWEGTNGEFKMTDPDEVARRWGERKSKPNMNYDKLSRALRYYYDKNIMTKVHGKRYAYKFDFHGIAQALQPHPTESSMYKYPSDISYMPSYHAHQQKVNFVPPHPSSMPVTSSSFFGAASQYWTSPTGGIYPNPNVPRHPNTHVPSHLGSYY
How it was run: (§1)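 Human transcription factors fused to GST were expressed in yeast, captured on glutathione beads, given DNA barcodes and pooled with a GST-only negative control. Pools were incubated with 200 nmole of a 16-mer random double-stranded DNA library in Tris/NaCl/DTT/glycerol buffer at room temperature for 30 min. They were then washed, crosslinked with 0.1% formaldehyde, proximity-ligated (BsaI/T4 ligase, 1 h, 37 °C), PCR-amplified and sequenced on an Illumina NextSeq500. Binding signal is each 6-mer's read frequency for a factor divided by its frequency for the GST control.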

ELF1 = ELF1 (Homo sapiens, UniProt P32519 1-619)
Sequence of ELF1 (P32519 whole entry): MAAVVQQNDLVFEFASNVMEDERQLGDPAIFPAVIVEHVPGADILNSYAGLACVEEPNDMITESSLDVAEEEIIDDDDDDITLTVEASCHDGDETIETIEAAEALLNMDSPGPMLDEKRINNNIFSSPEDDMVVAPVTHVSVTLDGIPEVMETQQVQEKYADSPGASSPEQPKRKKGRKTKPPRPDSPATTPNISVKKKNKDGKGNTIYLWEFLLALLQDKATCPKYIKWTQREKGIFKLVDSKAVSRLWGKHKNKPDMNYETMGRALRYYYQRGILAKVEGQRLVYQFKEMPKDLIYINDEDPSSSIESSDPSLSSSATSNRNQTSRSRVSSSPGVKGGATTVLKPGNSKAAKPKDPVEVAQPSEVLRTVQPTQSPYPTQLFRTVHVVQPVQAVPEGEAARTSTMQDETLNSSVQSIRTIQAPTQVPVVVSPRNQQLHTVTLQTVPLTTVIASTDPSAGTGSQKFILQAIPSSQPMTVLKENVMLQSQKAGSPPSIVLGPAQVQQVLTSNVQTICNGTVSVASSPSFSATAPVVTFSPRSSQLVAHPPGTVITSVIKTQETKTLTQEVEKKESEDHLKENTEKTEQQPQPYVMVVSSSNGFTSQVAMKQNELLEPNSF
How it was run: as §1

SPIB = SPIB (Homo sapiens, UniProt Q01892 1-262)
Sequence of SPIB (Q01892 whole entry): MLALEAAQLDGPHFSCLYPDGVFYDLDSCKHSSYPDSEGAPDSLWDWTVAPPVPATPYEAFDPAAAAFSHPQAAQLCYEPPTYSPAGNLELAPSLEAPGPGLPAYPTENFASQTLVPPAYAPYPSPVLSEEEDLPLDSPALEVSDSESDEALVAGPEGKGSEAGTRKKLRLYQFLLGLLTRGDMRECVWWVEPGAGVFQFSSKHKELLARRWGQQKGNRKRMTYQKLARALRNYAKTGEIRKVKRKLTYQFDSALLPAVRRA
How it was run: as §1

ELK4 = biological target: T2, ELK4 (Homo sapiens, UniProt P28324-2 1-405)
T2 sequence: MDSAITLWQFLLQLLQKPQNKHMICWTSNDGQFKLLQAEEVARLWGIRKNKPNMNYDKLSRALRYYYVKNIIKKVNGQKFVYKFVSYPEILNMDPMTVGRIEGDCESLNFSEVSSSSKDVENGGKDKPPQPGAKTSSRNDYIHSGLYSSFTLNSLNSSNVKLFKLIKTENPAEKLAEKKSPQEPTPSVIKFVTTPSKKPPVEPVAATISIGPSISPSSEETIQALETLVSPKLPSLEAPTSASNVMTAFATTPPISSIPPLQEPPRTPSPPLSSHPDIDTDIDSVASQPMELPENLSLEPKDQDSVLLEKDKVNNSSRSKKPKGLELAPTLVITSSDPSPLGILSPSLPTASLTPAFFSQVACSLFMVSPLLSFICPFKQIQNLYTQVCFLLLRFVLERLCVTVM
How it was run: as §1

ELF3 = biological target: T3, ELF3 (Homo sapiens, UniProt P78545 1-371)
T3 sequence: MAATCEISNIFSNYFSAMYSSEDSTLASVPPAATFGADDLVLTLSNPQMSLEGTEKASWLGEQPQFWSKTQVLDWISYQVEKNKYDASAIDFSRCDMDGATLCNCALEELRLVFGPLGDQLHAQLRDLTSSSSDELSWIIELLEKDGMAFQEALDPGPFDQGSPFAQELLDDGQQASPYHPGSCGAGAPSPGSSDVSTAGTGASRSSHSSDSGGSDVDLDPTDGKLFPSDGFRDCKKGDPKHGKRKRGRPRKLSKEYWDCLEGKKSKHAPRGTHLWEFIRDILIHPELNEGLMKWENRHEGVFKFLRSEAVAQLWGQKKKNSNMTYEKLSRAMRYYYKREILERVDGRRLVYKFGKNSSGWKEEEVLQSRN
How it was run: as §1

ETV7 = biological target: T4, ETV7 (Homo sapiens, UniProt Q9Y603 1-341)
T4 sequence: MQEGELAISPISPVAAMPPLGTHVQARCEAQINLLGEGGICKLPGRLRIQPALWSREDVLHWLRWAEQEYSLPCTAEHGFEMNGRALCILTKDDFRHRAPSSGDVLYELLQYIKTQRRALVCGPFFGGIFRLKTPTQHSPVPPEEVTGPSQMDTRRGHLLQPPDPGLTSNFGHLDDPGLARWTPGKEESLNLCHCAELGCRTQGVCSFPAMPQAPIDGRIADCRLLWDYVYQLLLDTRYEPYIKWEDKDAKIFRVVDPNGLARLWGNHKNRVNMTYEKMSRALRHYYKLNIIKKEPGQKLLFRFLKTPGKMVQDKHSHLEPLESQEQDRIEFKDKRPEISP
How it was run: as §1

ELK1 = biological target: T5, ELK1 (Homo sapiens, UniProt P19419 1-428)
T5 sequence: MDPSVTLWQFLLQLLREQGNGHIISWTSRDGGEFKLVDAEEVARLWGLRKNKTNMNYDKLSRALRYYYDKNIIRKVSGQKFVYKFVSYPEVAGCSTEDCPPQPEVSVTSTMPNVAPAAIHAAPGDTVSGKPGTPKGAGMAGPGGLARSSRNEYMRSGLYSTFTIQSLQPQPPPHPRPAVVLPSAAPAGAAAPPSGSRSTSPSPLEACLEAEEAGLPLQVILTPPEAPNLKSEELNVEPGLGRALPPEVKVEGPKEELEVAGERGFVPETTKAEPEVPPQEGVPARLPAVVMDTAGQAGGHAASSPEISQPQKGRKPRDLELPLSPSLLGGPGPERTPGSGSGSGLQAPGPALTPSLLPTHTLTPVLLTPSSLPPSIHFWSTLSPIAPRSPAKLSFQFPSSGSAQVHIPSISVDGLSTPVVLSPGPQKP
How it was run: as §1

GABPA = biological target: T6, GABPA (Homo sapiens, UniProt Q06546 1-454)
T6 sequence: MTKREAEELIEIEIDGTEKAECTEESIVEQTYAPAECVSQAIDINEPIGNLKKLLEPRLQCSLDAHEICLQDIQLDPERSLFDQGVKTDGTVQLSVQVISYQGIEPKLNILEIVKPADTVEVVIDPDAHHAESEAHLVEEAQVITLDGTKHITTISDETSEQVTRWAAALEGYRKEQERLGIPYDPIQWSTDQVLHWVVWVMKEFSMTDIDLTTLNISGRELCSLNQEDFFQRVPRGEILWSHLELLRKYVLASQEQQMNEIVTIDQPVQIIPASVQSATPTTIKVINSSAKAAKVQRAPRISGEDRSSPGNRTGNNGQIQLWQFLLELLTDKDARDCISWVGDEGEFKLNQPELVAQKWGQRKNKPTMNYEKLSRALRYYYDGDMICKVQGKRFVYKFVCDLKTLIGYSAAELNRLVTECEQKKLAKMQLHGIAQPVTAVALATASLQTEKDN
How it was run: as §1

ERG = biological target: T7, ERG (Homo sapiens, UniProt P11308 1-479)
T7 sequence: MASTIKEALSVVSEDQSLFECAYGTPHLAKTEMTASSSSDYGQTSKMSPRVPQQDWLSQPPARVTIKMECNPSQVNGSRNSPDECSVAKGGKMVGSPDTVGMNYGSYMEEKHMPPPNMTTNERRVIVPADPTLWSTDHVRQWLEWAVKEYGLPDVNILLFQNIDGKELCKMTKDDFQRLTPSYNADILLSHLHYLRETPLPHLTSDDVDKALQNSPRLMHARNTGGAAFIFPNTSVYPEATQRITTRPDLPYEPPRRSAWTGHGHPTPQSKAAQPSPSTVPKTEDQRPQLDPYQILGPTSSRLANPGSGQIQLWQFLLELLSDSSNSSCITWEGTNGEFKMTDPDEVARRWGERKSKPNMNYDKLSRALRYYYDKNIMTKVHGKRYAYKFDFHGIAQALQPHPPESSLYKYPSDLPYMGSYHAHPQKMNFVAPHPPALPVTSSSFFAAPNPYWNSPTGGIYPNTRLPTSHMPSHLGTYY
How it was run: as §1

EHF = biological target: T8, EHF (Homo sapiens, UniProt Q9NZC4 1-300)
T8 sequence: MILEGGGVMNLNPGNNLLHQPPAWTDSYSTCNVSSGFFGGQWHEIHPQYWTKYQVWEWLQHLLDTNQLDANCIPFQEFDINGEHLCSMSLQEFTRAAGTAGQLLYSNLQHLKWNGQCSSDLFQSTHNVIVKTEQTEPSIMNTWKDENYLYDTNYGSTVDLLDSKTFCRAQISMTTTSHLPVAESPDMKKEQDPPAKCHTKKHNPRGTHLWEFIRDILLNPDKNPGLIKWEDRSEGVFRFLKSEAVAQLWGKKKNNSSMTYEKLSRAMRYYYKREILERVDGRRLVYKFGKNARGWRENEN
How it was run: as §1

SPIC = biological target: T9, SPIC (Homo sapiens, UniProt Q8N5J4 1-248)
T9 sequence: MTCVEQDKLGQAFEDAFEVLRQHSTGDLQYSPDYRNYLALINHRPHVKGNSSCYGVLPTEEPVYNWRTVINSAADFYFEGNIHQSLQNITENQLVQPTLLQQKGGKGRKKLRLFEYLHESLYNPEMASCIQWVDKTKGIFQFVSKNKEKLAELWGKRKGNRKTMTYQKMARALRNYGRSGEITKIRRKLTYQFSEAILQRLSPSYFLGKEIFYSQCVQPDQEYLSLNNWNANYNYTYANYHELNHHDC
How it was run: as §1

ELF4 = ELF4 (Homo sapiens, UniProt Q99607 1-663)
Sequence of ELF4 (Q99607 whole entry): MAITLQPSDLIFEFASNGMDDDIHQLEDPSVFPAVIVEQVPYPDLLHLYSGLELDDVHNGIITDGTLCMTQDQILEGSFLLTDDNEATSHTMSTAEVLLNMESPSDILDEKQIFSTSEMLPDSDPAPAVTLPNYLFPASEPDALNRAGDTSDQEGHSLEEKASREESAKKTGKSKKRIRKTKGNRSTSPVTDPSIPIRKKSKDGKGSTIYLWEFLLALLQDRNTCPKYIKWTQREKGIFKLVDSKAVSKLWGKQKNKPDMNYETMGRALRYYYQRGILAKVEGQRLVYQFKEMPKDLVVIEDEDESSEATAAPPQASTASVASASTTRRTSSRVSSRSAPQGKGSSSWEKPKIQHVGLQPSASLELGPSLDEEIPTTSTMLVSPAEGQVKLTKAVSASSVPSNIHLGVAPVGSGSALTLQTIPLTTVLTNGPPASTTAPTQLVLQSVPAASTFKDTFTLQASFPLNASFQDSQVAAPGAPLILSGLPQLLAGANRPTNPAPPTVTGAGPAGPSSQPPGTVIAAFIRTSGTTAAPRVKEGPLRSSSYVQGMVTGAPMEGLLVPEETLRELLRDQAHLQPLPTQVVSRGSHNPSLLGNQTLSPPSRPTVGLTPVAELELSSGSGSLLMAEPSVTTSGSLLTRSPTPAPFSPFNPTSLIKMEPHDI
How it was run: as §1

ETV1 = ETV1 (Homo sapiens, UniProt P50549 1-477)
Sequence of ETV1 (P50549 whole entry): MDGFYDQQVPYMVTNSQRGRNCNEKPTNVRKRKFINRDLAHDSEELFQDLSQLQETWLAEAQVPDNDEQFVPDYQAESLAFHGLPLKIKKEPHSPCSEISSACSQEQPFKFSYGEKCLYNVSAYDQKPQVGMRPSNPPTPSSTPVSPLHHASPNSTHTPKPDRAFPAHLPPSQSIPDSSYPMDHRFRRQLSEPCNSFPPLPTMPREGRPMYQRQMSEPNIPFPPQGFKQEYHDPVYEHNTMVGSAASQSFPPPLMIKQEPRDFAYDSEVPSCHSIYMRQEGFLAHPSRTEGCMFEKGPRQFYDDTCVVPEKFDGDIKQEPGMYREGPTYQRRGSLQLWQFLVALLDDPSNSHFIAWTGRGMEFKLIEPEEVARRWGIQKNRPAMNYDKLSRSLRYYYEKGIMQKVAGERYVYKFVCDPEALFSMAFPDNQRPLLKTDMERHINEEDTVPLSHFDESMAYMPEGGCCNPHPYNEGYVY
How it was run: as §1

ETV6 = ETV6 (Homo sapiens, UniProt P41212 1-452)
Sequence of ETV6 (P41212 whole entry): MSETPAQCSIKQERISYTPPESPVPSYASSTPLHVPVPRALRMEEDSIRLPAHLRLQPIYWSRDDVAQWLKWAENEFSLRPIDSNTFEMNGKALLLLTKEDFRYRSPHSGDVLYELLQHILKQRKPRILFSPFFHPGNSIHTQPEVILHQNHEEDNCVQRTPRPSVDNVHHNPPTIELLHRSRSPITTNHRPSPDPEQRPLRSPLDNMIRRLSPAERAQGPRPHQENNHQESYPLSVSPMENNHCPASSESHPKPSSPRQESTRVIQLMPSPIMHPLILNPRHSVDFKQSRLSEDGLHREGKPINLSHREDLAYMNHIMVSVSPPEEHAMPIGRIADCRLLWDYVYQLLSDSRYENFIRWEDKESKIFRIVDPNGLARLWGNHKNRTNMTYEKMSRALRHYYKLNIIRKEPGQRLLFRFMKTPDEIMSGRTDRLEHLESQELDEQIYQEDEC
How it was run: as §1

Sequence | binding signal (FLI1) | binding signal (ELF1) | binding signal (SPIB) | binding signal (ELK4) | binding signal (ELF3) | binding signal (ETV7) | binding signal (ELK1) | binding signal (GABPA) | binding signal (ERG) | binding signal (EHF) | binding signal (SPIC) | binding signal (ELF4) | binding signal (ETV1) | binding signal (ETV6)
TTGGAT | 1.02 fold enrichment (6-mer frequency, TF over GST control) | 1.01 fold enrichment (6-mer frequency, TF over GST control) | 1.07 fold enrichment (6-mer frequency, TF over GST control) | 1.04 fold enrichment (6-mer frequency, TF over GST control) | 1.04 fold enrichment (6-mer frequency, TF over GST control) | 1.01 fold enrichment (6-mer frequency, TF over GST control) |  |  |  |  |  |  |  | 
CGCAAC | 1.04 fold enrichment (6-mer frequency, TF over GST control) | 1.12 fold enrichment (6-mer frequency, TF over GST control) |  | 1 fold enrichment (6-mer frequency, TF over GST control) |  |  | 1.08 fold enrichment (6-mer frequency, TF over GST control) | 1.08 fold enrichment (6-mer frequency, TF over GST control) | 1.03 fold enrichment (6-mer frequency, TF over GST control) | 1.01 fold enrichment (6-mer frequency, TF over GST control) | 1.08 fold enrichment (6-mer frequency, TF over GST control) | 1.06 fold enrichment (6-mer frequency, TF over GST control) | 1.03 fold enrichment (6-mer frequency, TF over GST control) | 1.07 fold enrichment (6-mer frequency, TF over GST control)
